This note sets out measurements from PubChem BioAssay AID1159554 (Broad Institute, 2015).

Hit rate of the full screen: of about 94,000 compounds, about 2,100 (2.2%) were called active. What follows is part of a selection rich in actives, with near analogues and random picks from the rest. Values without a mark were called inactive. Cut-off read from the data, not from the text of the source: active = activity change below about -80%; inconclusive = no clear call, values can overlap the other calls; inactive = above that.

The nature of this experiment: Dd2 malaria parasite growth inhibition – SYBR Green fluorescence, single dose replicates, primary screen (AID 1159554). The conditions noted are these: P. falciparum Dd2 growth, 72 h, at 10 µM, stronger effect = lower value.
`C[C@H](CO)N1C[C@H](C)[C@H](CN(C)Cc2ccc(Cl)c(Cl)c2)OCCCC[C@H](C)Oc2ccc(NC(=O)NC3CCCCC3)cc2C1=O`: the activity change is -14.4%.
To `COc1ccccc1CNC(=O)C[C@H]1CC[C@@H]2[C@H](COC[C@H](O)CN2Cc2ccccc2)O1` belongs 6.62%; to `CCNC(=O)C[C@@H]1CC[C@@H]2[C@@H](COc3ccc(NC(=O)c4cccc(C(F)(F)F)c4)cc3C(=O)N2C)O1`, -22.5%.
Take `Cc1ccc(S(=O)(=O)Nc2ccc3c(c2)C(=O)N([C@H](C)CO)C[C@H](C)[C@@H](CN(C)C(=O)Nc2ccc4c(c2)OCO4)OCCCC[C@@H](C)O3)cc1`: the activity change was -34.5%.
Take `COCC(=O)N1CC2(C1)CN(Cc1ccccc1F)[C@@H](CO)c1[nH]c3cc(OC)ccc3c12`: the activity change is -88.4% (active).
For `CNC[C@H]1OCCCC[C@@H](C)Oc2ccc(NC(=O)Nc3ccc(C(F)(F)F)cc3)cc2C(=O)N([C@H](C)CO)C[C@H]1C`, the activity change was -82.5% (active).
To `Cc1ccc(S(=O)(=O)Nc2ccc3c(c2)CC(=O)N([C@@H](C)CO)C[C@H](C)[C@H](CN(C)Cc2ccc(C(=O)Nc4ccccc4N)cc2)O3)cc1` belongs -86.6% (active); to `CO[C@@H]1CN(C)C(=O)c2cc(NC(=O)Nc3cc(F)ccc3F)ccc2OC[C@@H](C)N(C)C[C@H]1C`, -36.8%; to `C[C@H]1CN([C@@H](C)CO)C(=O)Cc2cc(NS(=O)(=O)c3ccccc3)ccc2O[C@H]1CN(C)Cc1ccc(C(=O)Nc2ccccc2N)cc1`, -77.2%.
On to `C[C@@H]1CCCCO[C@H](CN(C)C(=O)NC2CCCCC2)[C@H](C)CN([C@H](C)CO)C(=O)c2cc(NC(=O)Nc3ccc(F)cc3)ccc2O1`, for which the activity change is -85.2% (active).
To `C[C@@H]1CN([C@H](C)CO)C(=O)c2cccc(NC(=O)Nc3cccc4ccccc34)c2O[C@@H]1CN(C)C(=O)Nc1ccc(F)cc1` belongs -95.3% (active).
To `CN1c2ccc(Br)cc2[C@@H]2[C@@H](CCN2C(=O)C2CCCCC2)[C@H]1CO` belongs 11.1%.
To `CN1CCN(C(=O)C[C@H]2CC[C@H]3[C@@H](COc4ccc(NC(=O)C5CCC5)cc4C(=O)N3C)O2)CC1` belongs -19.8%.
With `COc1ccc2c3c([nH]c2c1)[C@@H](CO)N(C(=O)C1CC1)CC31CCN(Cc2nccs2)CC1`, the activity change was -26.9%.
Take `C[C@@H]1CN([C@@H](C)CO)C(=O)c2cccc(NC(=O)Nc3ccc(F)cc3)c2O[C@@H]1CN(C)C(=O)Nc1ccccc1`: the activity change was -36.1%.
Take `COc1ccc2c3c(n(C)c2c1)[C@@H](CO)NCC31CN(S(=O)(=O)c2cccc(C)c2)C1`: the activity change is -18.8%.
On to `C[C@H](CO)N1C[C@H](C)[C@@H](CN(C)CC2CC2)OCCCC[C@H](C)Oc2ccc(NC(=O)Nc3ccccc3)cc2C1=O`, for which the activity change is 3.68%.
To `C[C@@H]1CCCCO[C@@H](CN(C)C(=O)NC2CCCCC2)[C@H](C)CN([C@@H](C)CO)C(=O)c2cc(NC(=O)Nc3ccc(F)cc3)ccc2O1` belongs 7.58%.
To `COc1ccc2c3c([nH]c2c1)[C@@H](CO)N(C(=O)CN1CCOCC1)CC31CCN(C)CC1` belongs 27%; to `C[C@@H]1CCCCO[C@@H](CN(C)S(C)(=O)=O)[C@H](C)CN([C@@H](C)CO)C(=O)c2cc(NC(=O)Nc3ccc4c(c3)OCO4)ccc2O1`, 33.8%.
`COc1ccc(NC(=O)N(C)C[C@H]2OCCCC[C@H](C)Oc3ccc(NC(=O)Nc4ccc(C(F)(F)F)cc4)cc3C(=O)N([C@@H](C)CO)C[C@@H]2C)cc1`: the activity change is -39.3%.
To `CCCC#Cc1cnc2c(c1)C(=O)N([C@@H](C)CO)C[C@@H](C)[C@@H](CN(C)C(=O)c1ccccc1)O2` belongs -15.9%; to `COc1ccc(NC(=O)Nc2cccc3c2O[C@@H](CN(C)C(=O)NC(C)C)[C@H](C)CN([C@H](C)CO)C3=O)cc1`, -26.3%.
On to `CNC[C@H]1Oc2cc(C#Cc3ccccn3)ccc2S(=O)(=O)N([C@H](C)CO)C[C@@H]1C`, for which the activity change was -6.84%.
To `C[C@H](CO)N1C[C@H](C)[C@@H](CN(C)Cc2ccc3c(c2)OCO3)OCCCC[C@H](C)Oc2ccc(NC(=O)Nc3ccc(C(F)(F)F)cc3)cc2C1=O` belongs -41.8%.
Turning to `C[C@@H]1CN([C@@H](C)CO)C(=O)c2c(c3ccccc3n2C)-c2ccccc2CO[C@H]1CN(C)S(=O)(=O)c1cccs1`, the activity change is -56.5%.
To `C[C@H](CO)N1C[C@H](C)[C@H](CN(C)S(C)(=O)=O)Oc2c(NC(=O)c3ccc(-c4nccs4)cc3)cccc2C1=O` belongs -3.36%.
To `C[C@@H]1CCCCO[C@H](CN(C)C(=O)Nc2cccc3ccccc23)[C@H](C)CN([C@@H](C)CO)C(=O)c2cc(NC(=O)CCCN(C)C)ccc2O1` belongs 0.619%; to `COc1ccc2c3c([nH]c2c1)[C@H](CO)N(S(=O)(=O)c1cn(C)cn1)CC31CCN(CC2CC2)CC1`, 1.53%; to `Cc1ccc(S(=O)(=O)Nc2ccc3c(c2)C(=O)N([C@@H](C)CO)C[C@@H](C)[C@@H](CN(C)Cc2ccc(C(=O)Nc4ccccc4N)cc2)O3)cc1`, -61.1%.
To `C/C=C/c1ccccc1[C@H]1[C@@H](C#N)N(C(=O)Cc2ccccn2)[C@@H]1CO` belongs 1.87%; to `C[C@@H]1CCCCO[C@H](CN(C)C(=O)Nc2ccc(C(F)(F)F)cc2)[C@@H](C)CN([C@@H](C)CO)C(=O)c2cc(NC(=O)Nc3cccc4ccccc34)ccc2O1`, -88.3% (active).
On to `CCS(=O)(=O)N1CC2(CN(Cc3cc(F)ccc3F)[C@@H](CO)c3c2c2ccc(OC)cc2n3C)C1`, for which the activity change was -72.9%.
To `Cc1ccc(S(=O)(=O)N2C[C@@H](O)COC[C@@H]3O[C@H](CC(=O)NCCCN(C)C)CC[C@H]32)cc1` belongs -1.46%; to `COc1cccc(CNC(=O)C[C@@H]2C=C[C@@H](NC(=O)C3CCC3)[C@@H](CO)O2)c1`, 37.9%; to `CCCNC(=O)N(C)C[C@H]1Oc2ncc(-c3ccc(F)cc3)cc2C(=O)N([C@H](C)CO)C[C@H]1C`, 0.175%.
For the compound `CO[C@H]1CN(C)C(=O)c2cc(NC(=O)c3cnccn3)ccc2OC[C@H](C)N(C(=O)C2CC2)C[C@H]1C`, the activity change is -22.3%.
To `COc1ccc2c3c([nH]c2c1)[C@H](CO)N(Cc1ccc(F)cc1)CC31CCN(Cc2ccccn2)CC1` belongs -89.5% (active); to `C[C@@H]1CN([C@@H](C)CO)C(=O)c2cccc(NC(=O)c3ccc(-c4nccs4)cc3)c2O[C@@H]1CN(C)Cc1ccncc1`, -15.6%; to `N#C[C@@H]1[C@H](c2ccccc2C2=CCCCC2)[C@@H](CO)N1S(=O)(=O)c1cccc(F)c1`, -43.9%.
With `C[C@@H]1CN([C@H](C)CO)C(=O)c2c(c3ccccc3n2C)-c2ccccc2CO[C@H]1CN(C)Cc1ccc(F)cc1`, the activity change is -83.8% (active).
Take `COc1ccc2c3c([nH]c2c1)[C@H](CO)N(Cc1cccc(F)c1)CC31CCN(CC2CC2)CC1`: the activity change is -83.2% (active).
To `CC(C)NC(=O)Nc1ccc2c(c1)C(=O)N([C@@H](C)CO)C[C@@H](C)[C@@H](CN(C)C(=O)Nc1ccc(C(F)(F)F)cc1)OCCCC[C@H](C)O2` belongs -63.3%; to `CCCNC(=O)N1[C@H](CO)[C@H]2c3ccccc3N(C(=O)Nc3cccc(Cl)c3)C[C@H]21`, 6.16%.
Turning to `C[C@@H](C(=O)N(C)C[C@H]1OCc2ccccc2-c2c(n(C)c3ccccc23)C(=O)N([C@@H](C)CO)C[C@@H]1C)c1ccccc1`, the activity change is -70%.
To `CCC(=O)N1C[C@H](C)[C@H](OC)CN(C)C(=O)c2cc(NC(=O)Nc3cccc(F)c3)ccc2OC[C@@H]1C` belongs -86.1% (active); to `COc1ccccc1NC(=O)N1C[C@H]2[C@@H](c3ccccc31)[C@@H](CO)N2C(=O)C1CCCC1`, -11.4%; to `COc1ccc2c3c(n(C)c2c1)[C@@H](CO)N(CC1CC1)CC31CN(C(=O)c2cccc(F)c2)C1`, -33.2%.
To `C[C@H]1CN([C@@H](C)CO)C(=O)c2ccccc2-c2ccccc2CO[C@H]1CN(C)C(=O)Nc1ccc(-c2ccccc2)cc1` belongs -74.8%; to `Cc1ccc(S(=O)(=O)N(C)C[C@@H]2OCc3ccccc3-c3c(n(C)c4ccccc34)C(=O)N([C@@H](C)CO)C[C@@H]2C)cc1`, -89.8% (active).
On to `C[C@@H]1CN([C@@H](C)CO)S(=O)(=O)c2ccc(C#Cc3ccccc3)cc2O[C@@H]1CN(C)C(=O)Nc1ccccc1`, for which the activity change was -58.2%.
To `COc1ccc2c3c([nH]c2c1)[C@H](CO)N(C(=O)C1CCC1)CC31CCN(Cc2cccc(F)c2)CC1` belongs -43.8%; to `O=C(C[C@@H]1C=C[C@@H](NS(=O)(=O)c2ccccc2)[C@@H](CO)O1)NCc1ccccc1F`, 8.12%; to `CO[C@H](CN(C)C(=O)c1cnccn1)[C@@H](C)CN([C@@H](C)CO)S(=O)(=O)c1ccc(C)cc1`, 25.3%.
To `C[C@@H]1CCCCO[C@H](CN(C)S(C)(=O)=O)[C@@H](C)CN([C@H](C)CO)C(=O)c2cc(NC(=O)Nc3ccc4c(c3)OCO4)ccc2O1` belongs 25.2%; to `C[C@@H]1CN([C@@H](C)CO)S(=O)(=O)c2ccc(/C=C/c3ccccc3)cc2O[C@H]1CN(C)Cc1cccnc1`, -90.5% (active).
Regarding `COc1ccc(-c2ccc3c(c2)O[C@H](CN(C)Cc2ccccc2C(=O)O)[C@H](C)CN([C@@H](C)CO)S3(=O)=O)cc1`, the activity change is -14.1%.
